# Hits are enriched below; roughly 3.9% of the tested compounds scored in any of these assays.
# ATXN viability = viability counter-screen for ATXN expression inhibitors | 400,000 compounds, 0.49% hits | Potency, µM (series often up to 56.7 µM), hits mostly cytotoxic | AID 651635 | S2 cells (HEK-293 line with an ATXN2-luciferase reporter) viability, CellTiter-Fluor protease fluorescence, 24 h; also: nearly all actives have a fitted effect of over 40% in size
# HT1080NT lethal = kills 2HG-producing HT-1080-NT fibrosarcoma cells. HT-1080-NT fibrosarcoma viability, CellTiter-Glo ATP luminescence, 48 h. Potency, µM (series often up to 46.1 µM), inactives show top-dose activity, negative = less viability, hits mostly cytotoxic. 360,000 compounds, 1.6% hits;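 also: NT is the 2HG producing partner of a matched IDH1 knockdown line; 0% = DMSO-treated cells and -100% = media-only wells without cells; nearly all actives have a fitted effect of over 55% in size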
#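 Compounds were tested in concentration-response format on HT-1080-NT cells for 48 hours at 37 degrees C. Cell viability came from CellTiter-Glo luminescence; curves were classified by r2, response magnitude and activity.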
# HT1080 IDH1KD tx = HT-1080 IDH1 knockdown cell toxicity (counter line). AID 686971. 360,000 compounds, 2% hits. Potency, µM (highest dose often 46.1 µM), for inactives: at the highest dose activity, negative = toxicity, actives largely listed as cytotoxic. HT-1080 IDH1 knockdown viability, ATP luminescence, 48 h;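 also: 0% = DMSO wells and -100% = cell-free medium wells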
#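 HT-1080-IDH1KD cells (IDH1 knocked down), 750/well in RPMI with 5% FBS, treated with compound 48 h at 37 degrees C. Viability by CellTiter-Glo luminescence, normalised to DMSO and no-cell wells; concentration-response curves classed.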
# HepG2 tox = kills HepG2 cells in TGF-b inhibitor counter-screen. HepG2 CAGA-GFP viability, ATP luminescence, 18 h. Potency, µM (doses to about 46.1 µM), for inactives: top-dose activity change, negative = cytotoxicity, most hits filed as cytotoxic. 410,000 compounds, 0.76% hits. AID 588856
#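 CellTiter-Glo luminescence gave cytotoxicity after 18 hours at 37 degrees C. The cells were HepG2 CAGA-GFP in 1% FBS DMEM, stimulated with 500 pg/mL TGF-beta after compound addition. %Activity was normalised to no-cell wells (complete cell-killing) and DMSO (no toxicity), and curves were fitted and classified.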
# TGFb SMAD3 inh = blocks TGF-b signaling. 410,000 compounds, 1.2% hits. Potency, µM (series often up to 46.1 µM), for the others: top-dose activity, negative = inhibition, usual class: inhibitors. HepG2 CAGA-GFP TGF-b/SMAD3 reporter, GFP fluorescence, 18 h; TGF-beta stimulated, 500 pg/mL final; also: % is scaled to controls: 0 for no effect and ±100 for the full control effect; nearly all actives have a fitted effect of over 65% in size
#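 Per well, imaged GFP fluorescence of HEPG2 CAGA-GFP cells gives the signal; cells get compound, then TGF-beta (500 pg/mL final), 18 h at 37 degrees C; %Activity versus -TGF-beta and +DMSO controls.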
# ATXN2 expr inh = reduces ATXN2 reporter expression in HEK-293 cells | AID 1745845 | 360,000 compounds, 0.72% hits | HEK-293 ATXN2-luciferase reporter, luminescence, 24 h | Potency, µM (top dose mostly 57 µM), for the others: top-dose activity change, negative = inhibition, hits mostly inhibitors; also: % is scaled to controls: 0 for no effect and ±100 for the full control effect; nearly all actives have a fitted effect of over 55% in size
#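 qHTS (up to 57 uM final) was run with 24 h compound exposure of reporter cells at 37 °C. Each well was multiplexed: SteadyGlo luminescence measured ATXN2-luciferase expression after a fluorogenic Gly-Phe-AFC viability readout (25 uM final).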
# * = called active by the depositor; i = inactive; ? = inconclusive; . = no result shown; ! = not confirmed by another sample; [ ] = remark or other dose. Calls follow the shape of the dose curve; as a rule, active = well fitted curve in the direction sought with a large enough effect; inconclusive = small, poorly fitted or top-dose-only effect, or another doubt; inactive = no such curve, though single readings can be large; an effect the other way counts as inactive or inconclusive. Potency is read from the fitted curve at half-maximal effect.
SMILES,ATXN viability,HT1080NT lethal,HT1080 IDH1KD tx,HepG2 tox,TGFb SMAD3 inh,ATXN2 expr inh
CC(C)CC(=O)NCCc1ccncc1,i,-2%,1%,2.8µM*,-18%,-13%
CC(C)CC(=O)Nc1ccc2c(c1)OCO2,i,4%,4%,7%,1%,1%
COc1cc(N2CCC(N3CCN(C)CC3)CC2)ccc1Nc1ncnc(Nc2ccccc2S(=O)(=O)C(C)C)n1,.,.,.,.,.,27µM*
Nc1ccc(-c2cnc(N)c(C(=O)c3cccnc3)n2)cn1,?,-8%,-3%,-19%,7.9µM*,?
Cc1ccc(C(C)CCN2CCOc3ccc(CN4CCOCC4)cc3C2)o1 (stereo not given),i,.,.,.,.,.
O=C(O)/C=C/C(=O)c1c(-c2ccccc2)[nH]c2ccccc12,i,-3%,-1%,-2%,13µM*,7%
Oc1ccc(C2=NNC(=NCc3ccc4c(c3)OCO4)SC2)c(O)c1,i,21µM*,?,2%,-6%,11%
CC(=O)N(CCC(Cc1ccccc1)c1ccc2c(c1)OCO2)Cc1ccc(Cl)cc1 (stereo not given),?,?,?,10µM*,?,?
COc1ccc2[nH]c(-c3cccc(F)c3)cc(=O)c2c1,i,?,0.52µM*,0%,?,16%
O=C1C=CC(=O)N1c1ccc(OC(F)F)cc1,.,?,16µM*,-95%,?,?
OC(c1ccccc1)(c1ccccc1)C1CCN(CCCOc2ccc3c(c2)CCCC3)CC1,25µM*,15µM*,13µM*,.,.,18µM*
Cc1cc(C)c2nc(NNC(=O)c3ccc(S(=O)(=O)N4CC(C)CC(C)C4)cc3)sc2c1 (stereo not given),i,?,12µM*,-30%,?,?
CC(=O)Nc1ccc(SC[C@H](C)CN2CC[C@H](C(C)(C)C)CCC2=O)cc1,28µM*,6%,-11%,-26%,?,?
O=C(CC1(O)C(=O)N(C/C=C/c2ccccc2)c2ccccc21)c1ccccn1 (stereo not given),i,?,10µM*,0%,?,-25%
COc1ccc(CNC(=O)C2CCCN(c3nnc(C)c4c(C)n(-c5ccc(C)cc5)nc34)C2)cc1 (stereo not given),?,.,.,-48%,?,-11%
O=C(COc1ccccc1)N(Cc1cccnc1)c1nc2ccc(Cl)cc2s1,.,.,.,-1%,-25%,.
CCN(CC)c1ccc(C(=C2C=CC(=[N+](CC)CC)C=C2)c2ccccc2)cc1,0.89µM*,2.6µM*,1µM*,1.8µM*,?,0.35µM*
CCCCCCC(=O)N(O)C1CC(=O)N(c2ccc(F)cc2)C1=O (stereo not given),?,16µM*,?,-3%,18µM*,2%
Cc1ccc(Cn2c(C(=O)O)c(CNCCc3cccs3)c3ccc(C)cc32)cc1,?,.,.,-7%,?,11%
CO[C@H]1C[C@H](O[C@H]2[C@H](C)[C@@H](O[C@@H]3O[C@H](C)C[C@H](N(C)C)[C@H]3O)[C@@H](C)C[C@]3(CO3)C(=O)[C@H](C)[C@@H](O)[C@@H](C)[C@@H](C)OC(=O)[C@@H]2C)O[C@@H](C)[C@@H]1O,i,.,.,.,.,.
CC1(C)NC(=O)N(CCCCOc2ccc3ccccc3c2Cl)C1=O,i,?,10µM*,-30%,-5%,73%
CCc1ccc2nc(NC(=O)c3cc(C)on3)sc2c1,i,9.2µM*,6.5µM*,-38%,-20%,30%
O=C(c1ccc2c(c1)N(Cc1ccc(Cl)cc1)C(=O)c1ccccc1S2(=O)=O)N1CCC(Cc2ccccc2)CC1,i,.,.,-26%,0%,-22%
COc1ccc(Nc2nc(-c3sc(C)nc3C)cs2)c(OC)c1,?,?,16µM*,3%,14%,-20%
CCN(Cc1ccccc1)C(=O)c1cc(-c2ccccc2)n[nH]1,i,.,.,-33%,-2%,33%
SMILES,ATXN viability,HT1080NT lethal,HT1080 IDH1KD tx,HepG2 tox,TGFb SMAD3 inh,ATXN2 expr inh
Oc1ccc(C=NNC(=S)Nc2ccc(F)cc2)c(O)c1,i,?,18µM*,-12%,-4%,?
Cc1nc2sccn2c1CN1Cc2ccccc2OC(c2ccccc2F)C1 (stereo not given),i,.,.,.,.,.
COc1cc(CN2CCCC(CO)(Cc3cccc(Cl)c3)C2)cc2c1OCO2 (stereo not given),i,?,16µM*,-31%,?,-24%
Cc1ccc(/C=C/c2onc(C)c2S(=O)(=O)N2CCC(C(=O)N(CCC(C)C)Cc3ccco3)CC2)cc1,.,.,.,-9%,-1%,.
CN(C)C(=S)N=c1ssc(=S)n1Cc1ccccc1,?,5.8µM*,8.2µM*,-59%,2.2µM*,-23%
COc1ccc2c(C)nc(Nc3nc(C)c(C)c(=O)[nH]3)nc2c1,i,?,?,-12%,0%,111%
Cc1ccc(C)c(NC(=O)c2ccccc2NS(=O)(=O)c2cc([N+](=O)[O-])ccc2C)c1,i,10µM*,13µM*,-41%,2.5µM*,?
C[C@@H]1C[C@H]2C3C[C@H](F)C4=CC(=O)C=CC4(C)[C@@]3(F)[C@@H](O)CC2(C)[C@@]1(O)C(=O)COC(=O)C(C)(C)C (stereo not given in full),i,.,.,.,.,.
CCn1c(-c2cccc(OC)c2)nc2cc(NC(C)=O)cc(C(=O)N3CCCC(C(C)=O)C3)c21 (stereo not given),i,.,.,.,.,.
CCc1ccccc1N1CC(c2nc3ccccc3n2CCOc2ccc(Cl)c(C)c2)CC1=O (stereo not given),?,.,.,10µM*,11µM*,?
C=CCC1(CC=C)CCCN1C(=O)c1cc(COc2ccc(F)c(F)c2)on1,i,-5%,-24%,-3%,-22%,-23%
Cn1c(=S)c2[nH]c(SCCC(C)(C)C)nc2n(C)c1=O,i,-3%,-22%,-33%,?,-30%
Cc1ccc(NS(=O)(=O)c2ccc3nc(-c4ccccc4)[nH]c3c2)cc1Cl,?,.,.,16µM*,?,?
CCCCCCCCN1[C@@H](CC(C)=O)c2ccc(/C=C/C(C)=O)cc2S1(=O)=O,.,.,.,-16%,?,.
COc1cc2c(c(OC)c1OC)-c1ccc(OC)c(=O)cc1[C@@H](N(C)CC#CCO)CC2,?,0.0073µM*,0.16µM*,-5%,-26%,-11%
C=CCn1cc(CN2CCC(C(=O)Nc3cccc(-c4cccc(Cl)c4)c3)CC2)c(C)n1,?,?,?,16µM*,?,.

# From PubChem BioAssay
